Measurements taken from PMC8384837, “Expanding the binding specificity for RNA recognition by a PUF domain”.
Where a chain is given by its changes, count along the chain named.

How the values were obtained:
Experiment in all cases: yeast three-hybrid, YBZ-1, SC-Leu-His + 0.5 mM 3-AT, 4 days
Details in all cases: tags: N-Gal4 AD-HA kept; label: inside an RPR1-promoter hybrid RNA with tandem MS2 sites; ssRNA
PUM1 PUF domain R5-KHC = PUM1 PUF domain R5-KHC (Homo sapiens, UniProt Q14671 828-1176, C1007K;R1008H;Q1011C)
How it was run: (§1)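 The interaction score is the logarithmic change in variant frequency from input to selection. It uses log2, with a pseudocount of 1 for absent variants, and frequencies came from PCR-amplified, Illumina-sequenced repeat regions. The libraries were Pumilio-1 PUF domains randomized at the three base-contacting residues per repeat, co-expressed with matching RNA elements in strain YBZ-1 (LexA–MS2 coat fusion, HIS3 reporter). Plating lasted four days on SC-Leu (input) or SC-Leu-His + 0.5 mM 3-AT (selection).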

PUM1 PUF domain R3-EFE = PUM1 PUF domain R3-EFE (Homo sapiens, UniProt Q14671 828-1176, C935E;R936F;Q939E)
How it was run: as §1

PUM1 PUF domain R3-RTL = PUM1 PUF domain R3-RTL (Homo sapiens, UniProt Q14671 828-1176, C935R;R936T;Q939L)
How it was run: as §1

PUM1 PUF domain R5-AVR = PUM1 PUF domain R5-AVR (Homo sapiens, UniProt Q14671 828-1176, C1007A;R1008V;Q1011R)
How it was run: as §1

PUM1 PUF domain R4-SNC = PUM1 PUF domain R4-SNC (Homo sapiens, UniProt Q14671 828-1176, N971S;H972N;Q975C)
How it was run: as §1

PUM1 PUF domain R8-VWK = PUM1 PUF domain R8-VWK (Homo sapiens, UniProt Q14671 828-1176, N1122V;Y1123W;Q1126K)
How it was run: as §1

PUM1 PUF domain R6-SYS = biological target: T1, PUM1 PUF domain R6-SYS (Homo sapiens, UniProt Q14671 828-1176, N1043S;Q1047S)
T1 sequence: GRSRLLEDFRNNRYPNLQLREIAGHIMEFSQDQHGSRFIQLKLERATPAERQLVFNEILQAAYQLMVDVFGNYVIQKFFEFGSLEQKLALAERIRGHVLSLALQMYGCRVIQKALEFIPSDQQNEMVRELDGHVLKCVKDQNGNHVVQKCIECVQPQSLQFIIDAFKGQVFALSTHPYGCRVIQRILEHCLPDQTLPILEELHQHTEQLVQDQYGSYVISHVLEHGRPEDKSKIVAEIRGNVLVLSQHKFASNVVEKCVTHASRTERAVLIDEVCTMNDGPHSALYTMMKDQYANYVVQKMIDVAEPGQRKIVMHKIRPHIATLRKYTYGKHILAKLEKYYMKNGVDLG
How it was run: as §1

PUM1 PUF domain R6-AFG = biological target: T2, PUM1 PUF domain R6-AFG (Homo sapiens, UniProt Q14671 828-1176, N1043A;Y1044F;Q1047G)
T2 sequence: T1 sequence with S216A, Y217F, S220G
How it was run: as §1

PUM1 PUF domain R2-KKG = PUM1 PUF domain R2-KKG (Homo sapiens, UniProt Q14671 828-1176, N899K;Y900K;Q903G)
How it was run: as §1

PUM1 PUF domain R5-SRQ = PUM1 PUF domain R5-SRQ (Homo sapiens, UniProt Q14671 828-1176, C1007S)
How it was run: as §1

GGCUAGAACUAGUGGAUCCCCCGGCGCCCGGCGGCUCGAGCCCGGGUAAGUGUUAAUAGUCUGCAUGCCGCCGGGCGCCAUGCCUGCAGGUCGACUCUAGAAAACAUG
binding signal (PUM1 PUF domain R5-KHC): 6.52 log2 enrichment (interaction score)

GGCUAGAACUAGUGGAUCCCCCGGCGCCCGGCGGCUCGAGCCCGGGUAAGUGUAAUUAGUCUGCAUGCCGCCGGGCGCCAUGCCUGCAGGUCGACUCUAGAAAACAUG
binding signal (PUM1 PUF domain R3-EFE): 3.56 log2 enrichment (interaction score)
binding signal (PUM1 PUF domain R3-RTL): 2.61 log2 enrichment (interaction score)

GGCUAGAACUAGUGGAUCCCCCGGCGCCCGGCGGCUCGAGCCCGGGUAAGUGUCAAUAGUCUGCAUGCCGCCGGGCGCCAUGCCUGCAGGUCGACUCUAGAAAACAUG
binding signal (PUM1 PUF domain R5-AVR): 4.64 log2 enrichment (interaction score)

GGCUAGAACUAGUGGAUCCCCCGGCGCCCGGCGGCUCGAGCCCGGGUAAGUGUAAAUAGUCUGCAUGCCGCCGGGCGCCAUGCCUGCAGGUCGACUCUAGAAAACAUG
binding signal (PUM1 PUF domain R5-AVR): 1.73 log2 enrichment (interaction score)
binding signal (PUM1 PUF domain R5-KHC): 3.4 log2 enrichment (interaction score)
binding signal (PUM1 PUF domain R4-SNC): 2.78 log2 enrichment (interaction score)
binding signal (PUM1 PUF domain R8-VWK): 4.11 log2 enrichment (interaction score)
binding signal (PUM1 PUF domain R6-SYS): 3 log2 enrichment (interaction score)
binding signal (PUM1 PUF domain R6-AFG): 3.11 log2 enrichment (interaction score)

GGCUAGAACUAGUGGAUCCCCCGGCGCCCGGCGGCUCGAGCCCGGGUAAGUGUAUAUAGUCUGCAUGCCGCCGGGCGCCAUGCCUGCAGGUCGACUCUAGAAAACAUG
binding signal (PUM1 PUF domain R4-SNC): 3.92 log2 enrichment (interaction score)

GGCUAGAACUAGUGGAUCCCCCGGCGCCCGGCGGCUCGAGCCCGGGUAAGUGUACAUAGUCUGCAUGCCGCCGGGCGCCAUGCCUGCAGGUCGACUCUAGAAAACAUG
binding signal (PUM1 PUF domain R4-SNC): 2.48 log2 enrichment (interaction score)

GGCUAGAACUAGUGGAUCCCCCGGCGCCCGGCGGCUCGAGCCCGGGUAAGUGUAAGUAGUCUGCAUGCCGCCGGGCGCCAUGCCUGCAGGUCGACUCUAGAAAACAUG
binding signal (PUM1 PUF domain R3-EFE): 5.2 log2 enrichment (interaction score)

GGCUAGAACUAGUGGAUCCCCCGGCGCCCGGCGGCUCGAGCCCGGGUAAGUGUAAAGAGUCUGCAUGCCGCCGGGCGCCAUGCCUGCAGGUCGACUCUAGAAAACAUG
binding signal (PUM1 PUF domain R2-KKG): 7.11 log2 enrichment (interaction score)

GGCUAGAACUAGUGGAUCCCCCGGCGCCCGGCGGCUCGAGCCCGGGUAAGUGUGAAUAGUCUGCAUGCCGCCGGGCGCCAUGCCUGCAGGUCGACUCUAGAAAACAUG
binding signal (PUM1 PUF domain R5-AVR): 0.2 log2 enrichment (interaction score)
binding signal (PUM1 PUF domain R5-SRQ): 3.6 log2 enrichment (interaction score)
